USP28 block = inhibitors of human USP28 deubiquitinase | AID 1645857, 2021 | Ubiquitin carboxyl-terminal hydrolase 28 (Homo sapiens), Q96RU2 | purified USP28, Ub-rhodamine cleavage fluorescence, 30 min | actives 3% (n = 47,000) | inhibition, % at 25 µM
USP30 block = inhibitors of human USP30 deubiquitinase. purified USP30, Ub-rhodamine cleavage fluorescence. inhibition, % at 25 µM. actives 5.3% (n = 47,000)
USP17 block = inhibitors of human USP17 deubiquitinase. AID 1645855, 2021. actives 6.5% (n = 47,000). inhibition, % at 50 µM. purified USP17, Ub-rhodamine cleavage fluorescence, 3 h. Ubiquitin carboxyl-terminal hydrolase 17-like protein 5 (Homo sapiens), A8MUK1
OTUD3 inh = inhibitors of human OTUD3 deubiquitinase. OTU domain-containing protein 3 (Homo sapiens), Q5T2D3. purified OTUD3, Ub-rhodamine fluorescence, 2 h. inhibition, % at 25 µM. actives 0.7% (n = 47,000)
Target sequence (Q5T2D3 whole entry, looked up, the tested form may be a part): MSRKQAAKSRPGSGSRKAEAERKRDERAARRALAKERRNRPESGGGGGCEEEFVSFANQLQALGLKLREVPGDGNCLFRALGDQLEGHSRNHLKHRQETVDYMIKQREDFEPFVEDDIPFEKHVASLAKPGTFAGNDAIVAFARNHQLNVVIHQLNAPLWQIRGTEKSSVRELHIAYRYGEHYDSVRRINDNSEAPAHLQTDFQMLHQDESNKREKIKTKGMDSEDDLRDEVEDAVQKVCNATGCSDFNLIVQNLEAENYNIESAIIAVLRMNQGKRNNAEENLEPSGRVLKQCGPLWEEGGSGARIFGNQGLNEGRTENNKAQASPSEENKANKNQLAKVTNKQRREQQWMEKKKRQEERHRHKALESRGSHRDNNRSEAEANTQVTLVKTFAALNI
Numbers stand for hits; 0 = inactive; - = no result given. An excerpt weighted towards active compounds, which were near 12% of everything screened. Cut-off read from the data, not from the text of the source: active = inhibition above about 30%; inactive = the rest.

SMILES	USP28 block	USP30 block	USP17 block	OTUD3 inh
O=C(Nc1cc(S(=O)(=O)Nc2ccc(Cl)cc2)ccc1O)c1cc2c(s1)CCC2	0	0	0	0
CCCS(=O)(=O)NCc1ccc2[nH]c(C)cc2c1	-	-	0	0
CCc1noc(-c2c(C)cc(C)n2CC(=O)Nc2ccc(C)cc2C)n1	0	0	0	0
Cc1ccc(NC(=O)COC(=O)Cn2cnc3c2c(=O)n(C)c(=O)n3C)cc1F	0	0	0	0
Cc1ccc(-n2nc(C(=O)Nc3ccc(C)cn3)c3ncn(C)c(=O)c32)cc1	0	0	74.8	35.8
COc1ccc(OCC(=O)NCCC2=CCCCC2)c([N+](=O)[O-])c1	0	0	0	0
FC(F)(F)c1nc(-c2cccnc2)ncc1-c1nnnn1-c1ccc(Cl)cc1	0	0	0	0
COc1cccc(NC(=O)C2Cn3ccnc3C3(CCN(C(C)=O)CC3)O2)c1 (stereo not drawn)	0	0	0	32
O=C(Nc1ccccc1[N+](=O)[O-])N1CCCC1c1ccco1 (stereo not drawn)	0	0	0	0
COc1ccc(C(=O)NCCc2nnc3ccc(SCC(=O)NCc4ccc(F)cc4)nn23)cc1	0	51.9	45.8	0
CCOc1ccc(CC(=O)N(C)c2nc3c(s2)CCc2occc2-3)cc1	0	0	0	0
O=C(COc1ccc(Cl)cc1)N1CCc2cc3ccccc3nc21	0	0	65	0
CC(=O)N1CCOc2cc(S(=O)(=O)N3CCCC3c3cc(C(C)C)on3)ccc21 (stereo not drawn)	40	0	0	0
O=C(c1cnc2n1CC(c1cccc(C(F)(F)F)c1)CC2)N1CCNCC1 (stereo not drawn)	0	30	0	0
CN(Cc1ccccc1F)C(=O)c1ccc(-c2ccccc2F)o1	0	0	-	0
CC1Cn2c(cnc2C(F)(F)F)C(=O)N1CC(=O)N(C)c1ccccc1 (stereo not drawn)	0	0	0	0
O=C(CN1CCCCC1)Nc1nc(-c2ccc3c(c2)CCN3C(=O)C2CC2)cs1	0	0	31	0
CCn1c(CNc2ccc(C)cc2)nnc1SCC(=O)Nc1ccc(C(=O)OC)cc1	42	0	0	0
Fc1ccc(Nc2nc(Nc3cccc(F)c3)nc3nccnc23)cc1	0	61.2	0	0
COc1ccc(-c2cc3nc(C)cc(Nc4ccc(F)cc4)n3n2)cc1OC	0	84.8	0	0
CO[C@@H]1CC[C@H]2C[C@@H]1[C@@H](Oc1ccccn1)CN2S(C)(=O)=O	0	0	0	0
CCc1ccc(NC(=O)c2cccc(-n3cnnc3)n2)cc1	0	0	0	0
O=C(Cn1nc(-c2ccccc2)cc(NC(=O)c2ccccc2)c1=O)Nc1ccc(F)cc1	0	39	39	0
O=C1COc2ccccc2C/C=C/CC2(CCN(S(=O)(=O)N3CCCC3)CC2)CN1	0	0	0	0
CC1CCN(S(=O)(=O)c2cn(CC(=O)Nc3cccc(-c4ccno4)c3)cn2)CC1	0	0	49.7	0
SMILES	USP28 block	USP30 block	USP17 block	OTUD3 inh
O=C(/C=C/c1ccc(F)cc1)N1CCC(Cc2ccccc2)CC1	33	51	36	0
Cc1sc(NC(=O)Cn2nnc3ccccc32)nc1-c1ccc2c(c1)CCN2C(=O)C1CCCCC1	0	0	31	0
O=C(CCCC1=NS(=O)(=O)c2ccccc2N1)Nc1ccc(Cl)c(Cl)c1	0	0	34	0
Cc1ccc(CNC(=O)CCC(=O)NCc2ccc3c(c2)OCO3)o1	0	0	38	0
COc1cc(C)ccc1OCC(=O)Nc1ccc(Oc2ccccc2)cc1	0	0	0	0
O=C(Nc1cnc2ccccc2c1)Nc1ccccc1Cl	-	-	55	0
CCCCOc1cccc(C(=O)Nc2ccc(OCC)c3ncccc23)c1	0	0	47.1	0
Cc1ccc(C)c(S(=O)(=O)N2CCN(c3nc(-c4cccs4)nc4ccccc34)CC2)c1	0	30.8	0	0
Cc1ccc(NCc2cc(=O)n3cc(C)ccc3n2)c(C)c1	0	0	0	0
O=C(NC1CC1)c1n[nH]c2c1CCCCCC2	0	0	0	0
COc1cc(-n2c(=O)c3ccccc3n(CC(=O)NCCc3ccccc3)c2=O)cc(OC)c1OC	0	35	0	0
CC(C)CCN1CCC2(CC1)OC(C(=O)N1CCCCC1)Cn1ccnc12 (stereo not drawn)	0	0	0	0
Cc1ccccc1CNC(=O)C1CCN(C2=NS(=O)(=O)c3ccccc32)CC1	0	32.2	0	0
COc1ccc(OC)c(NC(=O)Cn2c(=O)n(CC3CCC(C(=O)NCCc4ccccc4)CC3)c(=O)c3ccccc32)c1 (stereo not drawn)	0	36	39	93
Cn1c(=O)c2c(nc(CN3CCN(c4ccccc4F)CC3)n2Cc2ccccc2Cl)n(C)c1=O	0	31	0	0
CC(=O)c1ccc(NC(=O)Cn2nc(-c3ccccc3)cc(NC(=O)C(C)C)c2=O)cc1	0	0	0	0
CCc1ccc(NC(=O)COC(=O)Cn2cnc3ccccc32)cc1	32	0	0	0
COc1cccc([C@@H]2c3c(C)nn(C)c3NC(=O)[C@H]2NC(=O)c2ccc(Cl)cc2)c1	34.9	0	0	0
CCCc1nc2sc3c(NCCc4ccc(OC)c(OC)c4)ncnc3c2c2c1CCC2	67	0	0	0
Cc1cccc(CN2[C@H](c3ccccc3F)C[C@H]3NC(=O)CCCC[C@@H]32)n1	0	0	0	0
CC(C)(C)C(=O)N1CCCC(c2cncc(N3CC4(CCCCC4)OC3=O)n2)C1 (stereo not drawn)	0	45	0	0
CC1(C)CC2CC(C)(CN2Cc2c(O)ccc3ccccc23)C1 (stereo not drawn)	0	0	57	0
O=C(Nc1ccccc1Sc1ncc(-c2ccc(Cl)cc2)cn1)c1ccco1	0	0	52	0
Cc1cc(NC(=O)CSc2ccc(-c3ccc(-n4cccn4)cc3)nn2)no1	0	0	0	0
CSc1ccc(CNC(=O)Cn2nc(C)c3c(C)n(-c4ccccc4)nc3c2=O)cc1	0	0	40	0
SMILES	USP28 block	USP30 block	USP17 block	OTUD3 inh
COc1ccccc1N/C=C/c1onc(-c2c(F)cccc2Cl)c1C#N	0	0	-	0
COc1ccccc1CNC(=O)CCn1c(=O)c2ccccc2n(Cc2ccccc2C#N)c1=O	0	0	40	0
Cc1ccn(-c2ccc(NC(=O)C3CCCCC3)cc2)n1	0	0	57.1	0
Cn1c(SCC(=O)NC2CCCC2)nnc1-c1nc(-c2ccccc2)no1	0	0	0	0
CC1CCCN1C(=O)c1ccn(-c2ccc3ccc(-c4cnn(C)c4)cn23)n1 (stereo not drawn)	0	0	0	0
Cc1cc2ncc(-c3ccsc3)c(N)n2n1	0	0	0	0
CCCN1C(=O)C2C(C(=O)Nc3ccc(Oc4ccccc4)cc3)C3C=CC2(O3)C1C(=O)NC1CCCCC1 (stereo not drawn)	0	0	0	0
Cc1c(-c2nnc(-c3ccccc3Cl)o2)nnn1-c1ccccc1	35	81	0	0
O=C(O)CC(CC(=O)NCc1ccco1)c1ccc(C(F)(F)F)cc1 (stereo not drawn)	0	0	0	0
